The values below come from PubChem BioAssay AID1259415 (National Center for Advancing Translational Sciences (NCATS), 2018).

The campaign covered roughly 410,000 compounds. About 18,000 (4.4%) were called active. Not shown: some 7% with an inconclusive outcome. Only a selection was taken, and actives are over-represented in it overall. A number with no mark means an inactive call. Rule as the data show it: active = activity change below about -60%; inconclusive = no clear call, values can overlap the other calls; inactive = above about -39%.
% is scaled to controls: 0 for no effect and ±100 for the full control effect.

This test in a line: qHTS Assay for inhibitors of the human cytomegalovirus (HCMV). To be noted: HFF cells, HCMV-luciferase reporter, 72 h; at 57.5 µM; active compounds read low. The method in brief: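 Compounds were evaluated in HFFs infected with an HCMV luciferase reporter virus (MOI 1 PFU/cell). Luciferase in lysates collected 72 h post infection served as the replication measure.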
In general terms: qHTS replaces the single test concentration by a dilution series.
In the case of `COC(=O)c1ccc2nc(-c3ccc(Cl)cc3)c(Cc3cccc(F)c3)n2c1`, the activity change, negative = inhibition is -17.1%.

Turning to `CCCCNC(=O)CSc1nc2cc3c(cc2c(=O)n1CCCCCC(=O)NCc1ccc2c(c1)OCO2)OCO3`, the activity change, negative = inhibition is 25.2%.

As to `C/C(=N/NC(=O)c1ccc(Br)o1)c1ccc(C)o1`, the activity change, negative = inhibition is 80.2%.

As to `Cn1c(=O)c2c(n3c4ccccc4nc13)NC(=O)CC2c1cccc(Cl)c1` (stereo unspecified), the activity change, negative = inhibition was 1.23%.

For the compound `CC(C)C12CN3CC(C(C)C)(CN(C1)C3c1ccc(OCc3ccccc3)cc1)C2=O` (stereo unspecified), the activity change, negative = inhibition is -7.28%.

On to `CCN(C(=O)Cn1cc(S(=O)(=O)N2CCN(c3ccccc3F)CC2)c2ccccc2c1=O)c1ccc(C)c(C)c1`, for which the activity change, negative = inhibition was 3.86%.

In the case of `COc1ccccc1C(=O)Nn1c(-c2cccs2)nc2ccccc2c1=O`, the activity change, negative = inhibition was -71.7% (active).

As for `CCOC(=O)CN(C(=O)COc1nc(-c2ccccc2)cc(C)c1C#N)c1ccc(F)cc1`, the activity change, negative = inhibition is -37.6%.

Regarding `Cc1cc(Cl)ccc1OCC(=O)N(Cc1ccc(N(C)C)cc1)C1CCS(=O)(=O)C1` (stereo unspecified), the activity change, negative = inhibition is 15.4%.

For the compound `CCOC(=O)c1c(NC(=O)CCl)sc(C(=O)N(CC)CC)c1C`, the activity change, negative = inhibition is -99% (active).

In the case of `CC1CCCCC1NC(=O)COC(=O)Cc1ccc(Cl)cc1` (stereo unspecified), the activity change, negative = inhibition was 26.8%.

Take `O=C(Nc1ccccc1Br)c1cc(CN2CCCC2)on1`: the activity change, negative = inhibition is 27.2%.

On to `COCCNc1nc(-n2nc(C)cc2C)nc2sc3c(c12)CCCC3`, for which the activity change, negative = inhibition is -6.15%.

Consider `CCn1c(Cc2cccs2)nnc1SCC(=O)c1ccc(C)cc1`, for which the activity change, negative = inhibition is 47.4%.

For the compound `O=C1NC(Nc2nc3ccccc3s2)(C(F)(F)F)C(=O)N1C1CCCCC1` (stereo unspecified), the activity change, negative = inhibition was -63.1% (active).

Regarding `O=C(NCc1ccccc1)c1cc(-c2cccc(Cl)c2)on1`, the activity change, negative = inhibition is 21.7%.

For `Cc1ccc(S(=O)(=O)N2CCCCC2)cc1NC(=O)[C@@H]1CCCN1C(=O)c1cccs1`, the activity change, negative = inhibition was 0%.

For `CCc1ccc(-n2nc(C)c3c(C)cc(=O)n(CC(=O)Nc4ccc(F)cc4C)c32)cc1`, the activity change, negative = inhibition is 5.24%.

As to `CCOC(=O)C1=NN(c2ccc(Cl)cc2)/C(=C/C2=NCCc3cc(OC)c(OC)cc32)S1`, the activity change, negative = inhibition was 27.1%.

Take `O=C(C(=O)N1CCN(c2ccccc2)CC1)c1ccc2c(c1)OCO2`: the activity change, negative = inhibition is -64.4% (active).

As for `O=C(O)c1cccc(N=NN2CCCCCC2)c1`, the activity change, negative = inhibition was 134%.

Take `CCOC(=O)c1ccc(NC(=O)C2CC(=O)N(c3ccc(C(C)C)cc3)C2)cc1` (stereo unspecified): the activity change, negative = inhibition is 46.5%.

Regarding `CN(C(=O)CN1CCN(c2cc(-c3ccc(OCc4ccccc4)cc3)ncn2)CC1)c1ccccc1`, the activity change, negative = inhibition is -71.2% (active).

In the case of `Cc1c(Cl)cccc1NC(=O)N1CCN(C(=O)c2nsc3ccccc23)CC1`, the activity change, negative = inhibition is 0%.

Turning to `O=C(Nc1ccc(OC(F)(F)F)cc1)C1CCCN(S(=O)(=O)c2ccc(Br)s2)C1` (stereo unspecified), the activity change, negative = inhibition is 6.14%.

On to `CCOc1ccc(-c2nonc2NC(=O)c2oc3ccc(CC)cc3c2C)cc1`, for which the activity change, negative = inhibition is 29.2%.

For the compound `Cc1c(NS(=O)(=O)c2ccc(Cl)cc2)c(=O)n(-c2ccccc2)n1C`, the activity change, negative = inhibition is 8.64%.

On to `O=C(Cc1ccc(F)cc1)N1CCN=C1SCc1cccc([N+](=O)[O-])c1`, for which the activity change, negative = inhibition is 35.3%.

On to `CCC(C)(C)c1ccc(Oc2ccc(NC(=O)COC(=O)C3=COCCO3)cc2)cc1`, for which the activity change, negative = inhibition was -70.9% (active).

For `Cc1ccc(NC(=O)Nc2nnc(-c3ccncc3)s2)cc1`, the activity change, negative = inhibition is -99.3% (active).

In the case of `COc1ccc(NC(=O)CCc2nnc3n(CC(C)C)c(=O)c4ccccc4n23)cc1OC`, the activity change, negative = inhibition is -15.8%.

With `CCCN(CCC)c1c([N+](=O)[O-])c(=O)oc2ccccc12`, the activity change, negative = inhibition was -7.74%.

For the compound `O=C(CN1CCN(S(=O)(=O)/C=C/c2ccccc2)CC1)NC(=O)NCc1ccco1`, the activity change, negative = inhibition is 61.6%.

On to `CCOC(=O)CSc1ncc(-c2cccc(Cl)c2)cn1`, for which the activity change, negative = inhibition was 23.7%.

On to `COc1ccc(N2CCN(C(=O)C3CCCN(C(=O)c4cc5sccc5n4C)C3)CC2)cc1` (stereo unspecified), for which the activity change, negative = inhibition was -14.9%.

`COC(=O)c1ccccc1NC(=O)Cn1c(=O)cc(C)c2c(C)nn(-c3cccc(Cl)c3C)c21`: the activity change, negative = inhibition was -6.78%.

For `Cc1ccc(C)c(C(O)c2ncc(-c3cccc4ccccc34)[nH]2)c1` (stereo unspecified), the activity change, negative = inhibition is 4.52%.

Consider `O=C(NC1CC(=O)N(c2ccc(F)cc2)C1)C1CCCCC1` (stereo unspecified), for which the activity change, negative = inhibition is 31.9%.

Consider `Cc1ccccc1CSc1nc2c([nH]c3ccccc32)c(=O)n1C`, for which the activity change, negative = inhibition is 34.5%.

Take `O=C(c1ccc2c(c1)N(Cc1ccccc1)C(=O)c1ccccc1S2(=O)=O)N1CCC(Cc2ccccc2)CC1`: the activity change, negative = inhibition is 4.82%.

Consider `NS(=O)(=O)c1ccc(NC(=O)C(=O)Nc2ccc3nc4n(c(=O)c3c2)CCCCC4)cc1`, for which the activity change, negative = inhibition was 13.4%.

`COC(=O)c1ccc(NC(=O)CN(c2ccc(C)cc2)S(=O)(=O)c2c(C)n[nH]c2C)cc1`: the activity change, negative = inhibition is 30%.

With `CCC(=O)Nc1ccc(C(=O)CSc2nnc(CNc3ccc(Cl)cc3)o2)cc1OC`, the activity change, negative = inhibition is -87.9% (active).

As to `O=C1CCC(C(=O)OCC(=O)Nc2ccc(OC(F)F)cc2)=NN1`, the activity change, negative = inhibition was 5.49%.

Consider `CCCC(=O)Nc1ccc(NC(=O)c2sc3ccccc3c2Cl)cc1`, for which the activity change, negative = inhibition was 0.957%.

As to `O=C(CSc1ncnc2sccc12)NC1CCS(=O)(=O)C1` (stereo unspecified), the activity change, negative = inhibition is -22.5%.

With `CN1CCC(N(C)C(=O)c2ccc(Cl)c(S(=O)(=O)Nc3ccc(Cl)cc3)c2)CC1`, the activity change, negative = inhibition was -3.23%.

As for `COC(=O)C1=CN(c2c(C)cc(C)cc2C)C(N)=C(C#N)C1c1cccc(F)c1` (stereo unspecified), the activity change, negative = inhibition was -18.9%.

As for `CC(=O)Nc1ccc(NC(=O)C(C)OC(=O)c2ccccc2C(=O)c2ccc(Cl)c([N+](=O)[O-])c2)cc1` (stereo unspecified), the activity change, negative = inhibition is -83.7% (active).

As to `CCc1ccccc1NC(=O)Cn1c(=O)n(-c2cccc(C)c2)c(=O)c2c1c1cc(OC)ccc1n2C`, the activity change, negative = inhibition is -23.1%.

With `CCCNC(=O)C1(C)CCCN(Cc2c(C)nn(-c3ccccc3)c2C)C1` (stereo unspecified), the activity change, negative = inhibition was -77% (active).

In the case of `Cc1cc([N+](=O)[O-])nn1CC(=O)Nc1ccc(Cc2ccncc2)cc1`, the activity change, negative = inhibition was -63.5% (active).

Take `COc1cccc(C(c2c(O)cc(C)n(Cc3ccco3)c2=O)N2CCN(c3ccccc3)CC2)c1` (stereo unspecified): the activity change, negative = inhibition was 7.72%.

`COc1ccc(CC(=O)N2CC3ON=C(c4c(F)cccc4Cl)C3C2)cc1OC` (stereo unspecified): the activity change, negative = inhibition was -61.7% (active).

For `CCN(CC)c1ccc(NC(=O)CN2CCN(c3ccccn3)CC2)cc1`, the activity change, negative = inhibition was 28.5%.

For the compound `NC(=O)CSc1nc2c(oc3ccccc32)c(=O)n1Cc1ccccc1`, the activity change, negative = inhibition is -22.4%.

`CN(O)C(=S)c1ccccc1`: the activity change, negative = inhibition was -97.9% (active).

Take `Cc1ccc(C)c(Oc2c(C(F)(F)F)oc3c(CN4CCN(C)CC4)c(O)ccc3c2=O)c1`: the activity change, negative = inhibition was -2.3%.

In the case of `COc1ccc(Cn2c(=S)[nH]c3cc(C(=O)NCCCN4CCOCC4)ccc3c2=O)cc1`, the activity change, negative = inhibition is -65.2% (active).

Regarding `O=S1(=O)c2c(cccc2N2CCCC2)O[C@H](COCc2ccccc2)CN1C1CC1`, the activity change, negative = inhibition is -34%.

For the compound `Oc1cccc2cc(-c3ccncc3)cnc12`, the activity change, negative = inhibition is -101% (active).

As to `Fc1cccc(-n2ncc3c2ncn2nc(-c4ccccc4Cl)nc32)c1`, the activity change, negative = inhibition was -25.2%.

On to `Cc1ccccc1CNC(=O)CSc1nnc(C)c2c(C)n(-c3ccccc3)nc12`, for which the activity change, negative = inhibition is -3%.

Consider `COC(=O)[C@H]1[C@H](CO)[C@H]2Cn3c(cccc3=O)[C@H]2N1CC1CC1`, for which the activity change, negative = inhibition was 3.17%.

With `CCOC(=O)CSc1ccccn1`, the activity change, negative = inhibition was -102% (active).

As for `COc1cc(NC(=O)c2nn(-c3ccc(C)cc3)c(=O)c3c2c2ccccc2n3C)cc(OC)c1OC`, the activity change, negative = inhibition was 8.56%.

On to `C=CCSC1=C(C#N)C(c2cc(Br)c(O)c(OC)c2)CC(=O)N1` (stereo unspecified), for which the activity change, negative = inhibition was -10.5%.

With `O=[N+]([O-])c1ccc(NCCCO)c(C(F)(F)F)c1`, the activity change, negative = inhibition was -8.02%.

Regarding `COc1cc(NC(=O)CCn2nc(C)cc2C)cc(OC)c1OC`, the activity change, negative = inhibition was 9.6%.

In the case of `CCOc1ccc(-c2cc3c(=O)n(CC(=O)NCc4ccc(OC)cc4)ccn3n2)cc1`, the activity change, negative = inhibition was 78.4%.

For `CCOC(=O)CNC(=O)CN1C(=O)CCSc2ccccc21`, the activity change, negative = inhibition is 55.2%.

`CCC(=O)N1c2ccccc2CC1C(=O)N1CCN(c2cccc(OC)c2)CC1` (stereo unspecified): the activity change, negative = inhibition was 16.8%.

As for `C=CCN(CC=C)S(=O)(=O)c1ccc(C(=O)Nc2sc3c(c2C(N)=O)CCCCC3)cc1`, the activity change, negative = inhibition is -93.4% (active).

As for `CCn1c(-c2cccnc2Cl)nc2cc(C)c(C)cc21`, the activity change, negative = inhibition is -25.4%.

In the case of `CC1=C(c2ccc(Cl)cc2)S(=O)(=O)N=C1N1CCN(c2cc(C)ccc2C)CC1`, the activity change, negative = inhibition is 8.61%.

As for `C/C(=N\NC(=O)C1(C)CC1(Br)Br)c1ccc(C)cc1C` (stereo unspecified), the activity change, negative = inhibition was 2.84%.

Take `COc1ccc2c(CNCCc3ccccc3C)c(C(=O)O)n(Cc3ccccc3C)c2c1`: the activity change, negative = inhibition was -9.03%.

As for `COc1ccc(C(=O)COC(=O)c2c(C)noc2C)cc1Cl`, the activity change, negative = inhibition is -19.5%.

For the compound `CCc1nn(CC(=O)Nc2cccc(C)c2C)c(=O)c2cc3sccc3n12`, the activity change, negative = inhibition was -1.56%.

With `COc1ccc(C2NC(=O)N(C)C3=C2C(=O)N(c2ccc(C(=O)O)cc2)C3)cc1` (stereo unspecified), the activity change, negative = inhibition is 15.3%.

On to `Cc1nn(Cc2ccccc2)c(C)c1NS(=O)(=O)c1ccccc1`, for which the activity change, negative = inhibition was 18.1%.

Consider `Cc1ccc2oc(=O)c3cnn(CC(=O)NCc4ccccc4Cl)c3c2c1`, for which the activity change, negative = inhibition was -4.14%.

Regarding `O=C(CSc1nccn1C1CCCC1)Nc1cc(C(F)(F)F)ccc1Cl`, the activity change, negative = inhibition was -87.5% (active).

Turning to `O=C1NCC(Nc2ccccc2)C(=O)N1` (stereo unspecified), the activity change, negative = inhibition was -7.88%.

Consider `CN(C(=O)CSc1nc2ccccc2n1Cc1ccccc1C#N)c1ccccc1`, for which the activity change, negative = inhibition is -3.45%.

Turning to `O=C(CSc1nc2ccccc2c(=O)n1-c1ccccc1F)N1CCOCC1`, the activity change, negative = inhibition was -17.8%.

As for `Cc1ccc(OC(=O)CSc2nnc(-c3cccs3)o2)cc1`, the activity change, negative = inhibition is 3.01%.

For `Cc1ccc2c(=O)c(C(=O)c3ccc(F)cc3)cn(CC(=O)NC3CCCCC3)c2n1`, the activity change, negative = inhibition is 6.71%.

For `O=S(=O)(c1ccc(Br)cc1)c1nnn2c1nc(N1CCOCC1)c1sccc12`, the activity change, negative = inhibition was 18.7%.

Turning to `COc1ccccc1NC(=O)c1oc2ccccc2c1NC(=O)C(C)C`, the activity change, negative = inhibition was 0.436%.

`O=C(Nc1ccc2nc(SCCOc3ccccc3Cl)sc2c1)c1ccco1`: the activity change, negative = inhibition is -70% (active).

On to `O=C(Cn1c(=O)n(Cc2ccccc2)c(=O)c2sc3ccccc3c21)Nc1ccccc1F`, for which the activity change, negative = inhibition is 20.5%.

Turning to `Cc1ccc(-n2nc(C)c3c(C)cc(=O)n(CC(=O)Nc4ccc(C(C)C)cc4)c32)cc1`, the activity change, negative = inhibition is 11%.

On to `O=C1CC(c2ccccc2)=NN1c1ccc([N+](=O)[O-])cc1`, for which the activity change, negative = inhibition is -78% (active).

On to `CC(C)c1ccc(S(=O)(=O)N2CCN(C(=O)c3ccc(N4CCCC4)c([N+](=O)[O-])c3)CC2)cc1`, for which the activity change, negative = inhibition was -16.3%.

In the case of `COc1ccccc1-n1c(-c2ccc(C)cc2)cn2c3c(=O)n(C)c(=O)n(C)c3nc12`, the activity change, negative = inhibition was -0.712%.
